In PubChem BioAssay (NCATS) one finds Potency data, which are given here for 13 compounds.

Inconclusive results are not listed. Calls of active or inactive are those of the source. Calls follow the shape of the dose curve; as a rule, active = well fitted inhibition curve with a large enough effect; inconclusive = small, poorly fitted or top-dose-only effect; inactive = flat fitted curve, though single readings scatter. Peptide text beside a SMILES is read from it.

What all share (experiment): qHTS profiling for inhibitors of Plasmodium falciparum proliferation (AID 504749); also: nearly all actives have a fitted effect of over 60% in size
Common to all, as to settings: P. falciparum in erythrocytes, SYBR Green DNA, 72 h; series mostly up to 28.7 µM
(In general: In qHTS, concentration-response curves come from the screen itself.)

One assay relates to CP237. In a few lines:
(§1)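 In a 72 h erythrocytic culture (37 C, humidified, 5% CO2) at 2.5% hematocrit and 0.3% starting parasitemia, compounds were tested; SYBR Green I in detergent lysis buffer stained parasite DNA overnight.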

Another assay deals with CP238. In short, it runs like this:
as §1

The next assay concerns CP247. In a few lines: as §1
A further assay deals with CP250. In a few lines:
as §1

In a further assay the test system is CP252. In a few lines: as §1
A further assay concerns CP256. In short, it runs like this:
as §1

A further assay concerns CP260. In a few lines: as §1
The next assay deals with CP262. In short, it runs like this: as §1
A further assay deals with CP265. In a few lines:
as §1

A further assay has as its system CP266. In short, it runs like this: as §1
The test system of a further assay is CP268. In a few lines: as §1
The test system of a further assay is CP269. In short, it runs like this: as §1
For the next assay, the system named is CP286. In short, it runs like this: as §1
The next assay has as its system CP291. In short, it runs like this: as §1
Another assay concerns CP297. In short, it runs like this: as §1
For a further assay, the system named is CP305. In a few lines:
as §1

Another assay concerns CP315. In short, it runs like this: as §1
In another assay the test system is CP325. In short, it runs like this:
as §1

For a further assay, the system named is CP329. In short, it runs like this: as §1
In a further assay the test system is CP335. In short, it runs like this: as §1
Potency is read from the fitted curve at half-maximal effect.

Take `Cc1cc2cc3c(C)cc(=O)oc3c(C)c2o1`: the Potency result in the assay on CP237, in the assay on CP238, in the assay on CP247, with CP250, in the assay with CP252 and in the assay on CP256 was “inactive” in each case. Also, the Potency result with CP260, in the assay on CP262, with CP265, with CP266, with CP268 and with CP269 was “inactive” each time. Besides, the Potency result in the assay on CP286, with CP291, in the assay with CP297, with CP305, in the assay with CP315 and in the assay on CP325 was “inactive” each time. The Potency result in the assay with CP329 and with CP335 was “inactive” throughout.

`CCCCN(CCCC)CCC(O)c1cc2c(Cl)cc(Cl)cc2c2cc(C(F)(F)F)ccc12` (stereo not drawn): the Potency was 0.0056 µM (active) in the assay with CP237; 0.0079 µM (active) in the assay on CP238; 0.0178 µM (active) with CP247; 0.0316 µM (active) in the assay with CP250; 0.0158 µM (active) with CP252; 0.141 µM (active) in the assay on CP256. Further, the Potency in the assay on CP260 is 0.0063 µM (active); in the assay on CP262, 0.0181 µM (active); with CP265 it was 0.0316 µM (active); with CP266, 0.0907 µM (active); in the assay on CP268, 0.051 µM (active); in the assay on CP269 it was 0.0161 µM (active). In addition, the Potency in the assay with CP286 was 0.0089 µM (active); in the assay on CP291, 0.0287 µM (active); in the assay with CP297 it was 0.0181 µM (active); in the assay on CP305, 0.0361 µM (active); in the assay on CP315, 0.051 µM (active); in the assay with CP325, 0.0287 µM (active). Besides, the Potency with CP329 was 0.051 µM (active); in the assay on CP335, 0.0081 µM (active).

`COc1cc2c(cc1OC)C1CC(=O)C(CC(C)C)CN1CC2` (stereo not drawn): the Potency entry in the assay on CP237, in the assay with CP238, in the assay with CP247, with CP250, with CP252 and in the assay on CP256 was “inactive” in each case. Besides, the Potency result in the assay with CP260, with CP262, in the assay on CP265, in the assay on CP266, with CP268 and in the assay on CP269 was “inactive” in each case. Further, the Potency result in the assay with CP286, in the assay with CP291, with CP297, in the assay on CP305, in the assay with CP315 and with CP325 was “inactive” in each case. Further, the Potency result in the assay with CP329 and in the assay on CP335 was “inactive” in each case.

With `CCCc1cc(=O)[nH]c(=S)[nH]1`, the Potency result in the assay with CP237, in the assay on CP238, in the assay on CP247, in the assay with CP250, with CP252 and in the assay on CP256 was “inactive” throughout. Besides, the Potency entry with CP260, in the assay on CP262, with CP265, with CP266, in the assay on CP268 and with CP269 was “inactive” throughout. The Potency entry in the assay with CP286, in the assay with CP291, with CP297, with CP305, in the assay on CP315 and in the assay on CP325 was “inactive” each time. For the same compound, the Potency entry with CP329 and in the assay with CP335 was “inactive” in each case.

For `CNC[C@H](O)c1ccc(O)c(O)c1`, the Potency entry in the assay with CP237, in the assay with CP238, with CP247, in the assay with CP250, with CP252 and with CP256 was “inactive” each time. The Potency entry in the assay with CP260, in the assay with CP262, in the assay with CP265, in the assay with CP266, in the assay with CP268 and in the assay with CP269 was “inactive” in each case. The Potency result in the assay with CP286, with CP291, in the assay with CP297, in the assay on CP305, with CP315 and in the assay on CP325 was “inactive” in each case. For the same compound, in the assay with CP329, the Potency result is “inactive”.

As to `Nc1cccc2c1CN(C1CCC(=O)NC1=O)C2=O` (stereo not drawn), the Potency entry in the assay with CP237, in the assay on CP238, in the assay on CP247, with CP250, with CP252 and in the assay with CP256 was “inactive” in each case. Also, the Potency result in the assay on CP260, in the assay with CP262, in the assay with CP265, with CP266, in the assay with CP268 and with CP269 was “inactive” throughout. Also, the Potency result with CP286, in the assay with CP291, in the assay on CP297, in the assay with CP305, with CP315 and in the assay on CP325 was “inactive” each time. For the same compound, the Potency result in the assay with CP329 and with CP335 was “inactive” each time.

As for `O=C1c2ccccc2-c2n[nH]c3cccc1c23`, the Potency result in the assay on CP237, in the assay with CP238, with CP247, in the assay with CP250, in the assay on CP252 and in the assay with CP256 was “inactive” throughout. Also, the Potency result in the assay on CP260, in the assay on CP262, with CP265, in the assay on CP266, in the assay on CP268 and in the assay with CP269 was “inactive” in each case. Further, the Potency entry with CP286, in the assay with CP291, with CP297, in the assay with CP305, with CP315 and in the assay with CP325 was “inactive” throughout. Moreover, the Potency entry with CP329 was “inactive”.

As for `CCCOc1ccc2nc(NC(=O)OC)[nH]c2c1`, the Potency result with CP237, in the assay with CP238, in the assay on CP247, in the assay with CP250, in the assay on CP252 and in the assay with CP256 was “inactive” throughout. Also, the Potency result in the assay on CP260, in the assay on CP262, in the assay on CP265, in the assay on CP266, in the assay with CP268 and in the assay on CP269 was “inactive” in each case. The Potency result with CP286, in the assay on CP291, in the assay with CP297, in the assay with CP305, with CP315 and in the assay with CP325 was “inactive” each time. For the same compound, the Potency entry with CP329 and in the assay on CP335 was “inactive” each time.

As for `COC(=O)C1=C(C)NC(C)=C(C(=O)OCCCN2CCC(c3ccccc3)(c3ccccc3)CC2)C1c1cccc([N+](=O)[O-])c1` (stereo not drawn), the Potency in the assay with CP237 was 2.82 µM (active); with CP238, 8.91 µM (active); in the assay on CP247, 6.31 µM (active); in the assay with CP250, 7.08 µM (active); in the assay with CP252, 5.01 µM (active); in the assay on CP256 it was 7.08 µM (active). Besides, the Potency in the assay with CP260 is 2.82 µM (active); in the assay on CP262, 6.01 µM (active); with CP265 it was 7.94 µM (active); in the assay with CP266, 9.53 µM (active); in the assay on CP268, 9.53 µM (active); in the assay on CP269, 4.78 µM (active). The Potency with CP286 was 2.82 µM (active); in the assay with CP291, 6.75 µM (active); with CP297 it was 4.78 µM (active); in the assay with CP305, 7.57 µM (active); with CP315, 9.53 µM (active); in the assay with CP325, 6.01 µM (active). For the same compound, the Potency in the assay with CP329 is 8.49 µM (active); in the assay with CP335, 4.26 µM (active).

Take `Cc1cc2c(s1)Nc1ccccc1N=C2N1CCN(C)CC1`: the Potency entry in the assay with CP237, in the assay with CP238, in the assay on CP247, with CP250, with CP252 and with CP256 was “inactive” in each case. In addition, the Potency entry in the assay on CP260, in the assay on CP262, with CP265, with CP266, in the assay with CP268 and in the assay with CP269 was “inactive” throughout. The Potency result with CP286, in the assay on CP291, in the assay with CP297, in the assay on CP305, in the assay with CP315 and in the assay with CP325 was “inactive” each time. Besides, the Potency result in the assay on CP329 and in the assay on CP335 was “inactive” each time.

In the case of `COC(=O)[C@H](Cc1ccccc1)NC(=O)[C@@H](N)CC(=O)O` (H-Asp-Phe-OMe), the Potency entry in the assay with CP237, in the assay on CP238, with CP247, in the assay with CP250, with CP252 and in the assay on CP256 was “inactive” each time. The Potency result with CP260, in the assay on CP262, in the assay on CP265, in the assay on CP266, in the assay on CP268 and in the assay on CP269 was “inactive” throughout. Besides, the Potency entry with CP286, with CP291, in the assay on CP297, with CP305, in the assay with CP315 and in the assay with CP325 was “inactive” each time. Moreover, the Potency entry in the assay on CP329 and in the assay on CP335 was “inactive” each time.

With `CCCCc1ccc2nc(NC(=O)OC)[nH]c2c1`, the Potency result in the assay on CP237, with CP238, in the assay on CP247, in the assay on CP250, with CP252 and in the assay on CP256 was “inactive” in each case. Besides, the Potency entry in the assay on CP260, in the assay on CP262, with CP265, with CP266, with CP268 and in the assay with CP269 was “inactive” throughout. In addition, the Potency result with CP286, with CP291, in the assay on CP297, with CP305, in the assay on CP315 and with CP325 was “inactive” in each case. Moreover, the Potency result in the assay with CP329 and with CP335 was “inactive” in each case.

With `CC1(C)CCC(C)(C)c2cc(NC(=O)c3ccc(C(=O)O)cc3)ccc21`, the Potency result in the assay on CP237, in the assay on CP238, in the assay with CP247, in the assay on CP250, in the assay on CP252 and with CP256 was “inactive” in each case. The Potency entry in the assay on CP260, with CP262, in the assay on CP265, in the assay on CP266, in the assay on CP268 and in the assay with CP269 was “inactive” in each case. Moreover, the Potency entry in the assay on CP286, with CP291, with CP297, with CP305, with CP315 and in the assay on CP325 was “inactive” throughout. In addition, the Potency entry in the assay with CP329 and in the assay with CP335 was “inactive” in each case.
